From PubChem BioAssay
RORgamma inh: blocks mouse ROR gamma transcriptional activity. hit rate 5.4% among 310,000. P51450. Potency, µM (top dose mostly 53.6 µM), without a hit: at the top dose activity change, negative = inhibition, hits mostly inhibitors. Drosophila S2 Gal4-RORgamma UAS-luciferase reporter, 20 h; note: % is set by controls: 0 for no effect and ±100 for the full control effect; nearly all actives have a fitted effect of over 60% in size
Target sequence (P51450 whole entry, looked up, the tested form may be a part): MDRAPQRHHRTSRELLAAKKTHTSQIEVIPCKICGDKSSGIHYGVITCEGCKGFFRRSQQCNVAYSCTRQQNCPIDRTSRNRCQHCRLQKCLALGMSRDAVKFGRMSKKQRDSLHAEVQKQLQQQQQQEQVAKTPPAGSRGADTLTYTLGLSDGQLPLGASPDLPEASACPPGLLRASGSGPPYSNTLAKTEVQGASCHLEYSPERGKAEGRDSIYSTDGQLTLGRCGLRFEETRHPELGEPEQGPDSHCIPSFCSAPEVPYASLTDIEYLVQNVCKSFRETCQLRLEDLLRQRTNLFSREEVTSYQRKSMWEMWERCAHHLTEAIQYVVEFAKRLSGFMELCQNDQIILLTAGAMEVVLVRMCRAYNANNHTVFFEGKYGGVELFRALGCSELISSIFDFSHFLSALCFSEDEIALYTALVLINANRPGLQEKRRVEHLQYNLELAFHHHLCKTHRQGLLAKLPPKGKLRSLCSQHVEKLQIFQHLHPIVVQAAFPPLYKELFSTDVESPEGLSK
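In this cell-based reporter format, copper sulfate (700 uM final) drives Gal4–ROR gamma fusion expression from a metallothionein promoter in Drosophila Schneider cells; compounds preincubated 1 hr, reporter read after 20 hr at ambient temperature.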
PINK1 expr mod: modulators of PINK1 expression; PINK1 immunofluorescence, high-content cytometry, 24 h; Potency, µM (doses to about 76.6 µM), without a hit: at the top dose activation (PINK1 increase), hits mostly activators; hit rate 0.2% among 410,000; active = well fitted activation curve with a large enough effect; inconclusive = small, poorly fitted or top-dose-only effect; cell line not stated here; note: % of control where 0% means no effect; nearly all actives have a fitted effect of over 65% in size
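PINK1 protein level read as immunofluorescence by microplate cytometer in a fixed, stained stable cell line after 24 h exposure to five compound concentrations, with CCCP as control.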
Epigenetic reg: epigenetic control regulation, reporter derepression; Potency, µM (series often up to 53.9 µM), inactives show at the highest dose GFP activation, usual class: activators; hit rate 0.2% among 280,000; murine LDR cells, GFP reporter derepression, 30 h; note: % of control where 0% means no effect; nearly all actives have a fitted effect of over 60% in size
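Murine LDR cells bearing a silenced CMV-driven GFP reporter were exposed to compound for 30 h at 37 C. After PBS washes, GFP-positive cells (20-120 um objects) counted by laser-scanning microplate cytometry.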
ClpP mod: qHTS Assay for Activators of ClpP | ATP-dependent Clp protease proteolytic subunit (Bacillus subtilis (strain 168)), P80244 | purified B. subtilis ClpP, FRET peptide cleavage, 20 min | Potency, µM (doses to about 57.5 µM), without a hit: top-dose activity change, negative = active | hit rate 1.9% among 340,000 | AID 651965, 2013; active = well fitted falling curve with a large enough effect; inconclusive = small, poorly fitted or top-dose-only effect; inactive = no such curve, though single readings can be large or run the other way; note: the source files actives as falling curves though it sought activators and does not explain the sign; nearly all actives have a fitted effect of over 65% in size
Target sequence (P80244 whole entry, looked up): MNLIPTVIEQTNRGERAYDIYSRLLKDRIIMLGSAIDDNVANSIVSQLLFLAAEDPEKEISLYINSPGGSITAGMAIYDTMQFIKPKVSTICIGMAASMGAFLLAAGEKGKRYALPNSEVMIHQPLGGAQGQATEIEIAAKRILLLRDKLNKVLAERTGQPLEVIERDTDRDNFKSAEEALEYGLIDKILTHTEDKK
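ClpP 10 microg/mL final, pH 8 Tris/KCl buffer with BSA, glycerol, Tween-20; compound pinned in; FRET-FV substrate; RT 20 min; Ex320/Em430; ΔFRET vs ADEP 5.8 microM, DMSO, no enzyme.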
Sfp PPTase inh: inhibitors of Bacillus subtilis Sfp phosphopantetheinyl transferase. AID 1490. Q9F4F7. hit rate 3.5% among 310,000. Potency, µM, for inactives: largest response in the series, negative = inhibition, most hits filed as inhibitors. Biochemical Sfp PPTase activity, qHTS;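 note: the enzyme is Sfp with the accession as filed and its product quenches rhodamine fluorescence; 0% = enzyme reaction without inhibitor and -100% = no enzyme wells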
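With Hepes-Na pH 7.6 buffer containing 10 mM MgCl2, Sfp (15 nM) modified BHQ-2-YbbR (12.5 uM) using rhodamine-CoA (5 uM). Two reads 30 minutes apart at 525/598 nm yielded each well's rate.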
Gal4-VP16 FLuc: inhibits Gal4-VP16 luciferase reporter, ROR gamma counter-screen. AID 2546. hit rate 3.5% among 310,000. Potency, µM (doses to about 53.6 µM), for inactives: at the highest dose activity, negative = inhibition, actives largely listed as inhibitors. Drosophila S2 Gal4-VP16 UAS-luciferase, luminescence, 20 h;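 note: Gal4-VP16 expression switched on by copper sulfate through the metallothionein promoter; % is set by controls: 0 for no effect and ±100 for the full control effect; nearly all actives have a fitted effect of over 50% in size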
The depositor's hits bear a star; ! = not active in a repeat; [ ] = dose if it differs, or a comment. A selection: hits, their analogues and other compounds. The true share with any hit is near 8.1%. Unless noted, calls come from the whole dose curve; as a rule, active = well fitted curve in the direction sought with a large enough effect; inconclusive = small, poorly fitted or top-dose-only effect, or another doubt; inactive = no such curve, though single readings can be large; an effect the other way counts as inactive or inconclusive. Potency is the fitted concentration of half-maximal effect.

O=C(CSC1=Nc2ccccc2N=C(c2ccc(F)cc2)C1)Nc1ccc(Cl)cc1 was read as PINK1 expr mod 0%, Epigenetic reg 3% and ClpP mod 3%.
`COC(=O)c1ccccc1NC(=O)Oc1ccc(F)cc1` gave RORgamma inh 1%, PINK1 expr mod 1%[38.3 µM], Epigenetic reg 0%, ClpP mod 25µM*, Sfp PPTase inh 21% and Gal4-VP16 FLuc -2%.
O=C(Nc1cccc(-c2nc3ccccc3o2)c1)c1cccc2c(Cl)cccc12 was read as PINK1 expr mod 0%, Epigenetic reg 0% and ClpP mod -5%.
O=[N+]([O-])c1ccc(S(=O)(=O)Nc2ccncc2)cc1 was read as RORgamma inh -4%[1.91 µM], PINK1 expr mod 0%, ClpP mod 1%, Sfp PPTase inh 8% and Gal4-VP16 FLuc 15%.
For COc1cccc(NC(=O)Cn2c(=O)n(Cc3ccc(F)cc3)c(=O)c3sc4ccccc4c32)c1 the results were PINK1 expr mod 2%, Epigenetic reg 4% and ClpP mod inconclusive.
O=C(O)c1ccc2nc(-c3ccccc3)sc2c1 was read as RORgamma inh inconclusive, PINK1 expr mod -2%, Epigenetic reg 0%, ClpP mod inconclusive, Sfp PPTase inh 24% and Gal4-VP16 FLuc 2.5µM*.
Screening CN(CC(=O)Nc1ccccc1Cl)C(=O)COC(=O)Cc1c(F)cccc1Cl returned RORgamma inh 10µM*, PINK1 expr mod 1%, ClpP mod 3%, Sfp PPTase inh -12% and Gal4-VP16 FLuc inconclusive.
`CCc1ccccc1NC(=O)c1cc2nc(-c3ccc(OC)c(OC)c3)cc(C(F)(F)F)n2n1` gave PINK1 expr mod 0%, Epigenetic reg 0% and ClpP mod inconclusive.
Screening Cc1ccc(-c2c(C(=O)N/N=C/c3ccc(OC(C)C)cc3)nnn2-c2nonc2N)cc1 returned RORgamma inh -98%, PINK1 expr mod 1%, ClpP mod 28µM*, Sfp PPTase inh 14% and Gal4-VP16 FLuc inconclusive.
CN1CCN(C(c2cccc(Br)c2)c2sc3nc(-c4ccco4)nn3c2O)CC1 (stereo unspecified) was read as PINK1 expr mod 0%, Epigenetic reg 7% and ClpP mod -2%.
For CNC(=S)NNC(=O)CNc1ccc(C)c(Cl)c1 the results were RORgamma inh 5.6µM*, PINK1 expr mod 1%, Epigenetic reg -1%, ClpP mod 1%, Sfp PPTase inh 6% and Gal4-VP16 FLuc 13µM*.
For COC(=O)C1=C(C)NC(C)=C(C(=O)OCCSc2ccccc2)C1C (stereo unspecified) the results were RORgamma inh inconclusive, Epigenetic reg 1%, Sfp PPTase inh -5% and Gal4-VP16 FLuc inconclusive.
CCc1cc2c3c(c(=O)oc2cc1O)CCCC3 was read as RORgamma inh -33%, PINK1 expr mod 0%, Epigenetic reg 0%, ClpP mod 10µM*, Sfp PPTase inh 8% and Gal4-VP16 FLuc -17%.
For C=CCC(C)(Nc1ccccc1)C(=O)OCC (stereo unspecified) the results were RORgamma inh -3%, Epigenetic reg 0%, Sfp PPTase inh -17% and Gal4-VP16 FLuc 5%.
Screening COc1ccc(-c2noc(COc3cc(C)ccc3C)n2)cc1OC returned PINK1 expr mod 0%, Epigenetic reg 0% and ClpP mod -23%.
`CCCS(=O)(=O)c1nc(S(=O)(=O)c2ccc(C)cc2)c(N2CCCC2)s1` gave RORgamma inh -15%, PINK1 expr mod 2%, Epigenetic reg 0%, ClpP mod -5%, Sfp PPTase inh 6% and Gal4-VP16 FLuc -1%.
For N#C/C(=C\C=C\c1ccccc1[N+](=O)[O-])C(=O)NCc1ccccc1 the results were RORgamma inh 14µM*, PINK1 expr mod 0%, Sfp PPTase inh -9% and Gal4-VP16 FLuc inconclusive.
`CN1/C(=C/C(=O)CSc2ccccc2C(=O)O)C(C)(C)c2ccccc21` gave RORgamma inh 2%, PINK1 expr mod 2%, Epigenetic reg -4%, ClpP mod -28%, Sfp PPTase inh 89µM* and Gal4-VP16 FLuc -7%.
For CC(C)Oc1ccc(CNC(=O)Cn2ncn3nc(-c4cccs4)cc3c2=O)cc1 the results were PINK1 expr mod 3%, Epigenetic reg -5% and ClpP mod -24%.
For Cc1ccc2nc(N(CCCN(C)C)C(=O)c3ccc4ncsc4c3)sc2c1 the results were RORgamma inh 8%, PINK1 expr mod 4%, ClpP mod 0%, Sfp PPTase inh 40µM* and Gal4-VP16 FLuc -20%.
For CNc1cc(-n2nc(C)cc2-c2ccccc2)ncn1 the results were RORgamma inh -21%, PINK1 expr mod 1%, Epigenetic reg 0%, ClpP mod -5%, Sfp PPTase inh -11% and Gal4-VP16 FLuc 1%.
N#Cc1cc2c(nc1SCc1ccncc1)CCC2 was read as RORgamma inh inconclusive, PINK1 expr mod -7%[38.3 µM], Epigenetic reg 2%, ClpP mod -6%, Sfp PPTase inh 50µM* and Gal4-VP16 FLuc inconclusive.
`O=c1c(S(=O)(=O)c2ccccc2)cn(Cc2ccc(F)cc2)c2cc(N3CCOCC3)c(F)cc12` gave PINK1 expr mod 0%, Epigenetic reg -1% and ClpP mod inconclusive.
For COc1cc(/C=N/NC(=O)C23CC4CC(CC(C4)C2)C3)cc(Br)c1O the results were RORgamma inh 8%, PINK1 expr mod 3%, Epigenetic reg 1%, ClpP mod -2%, Sfp PPTase inh -14% and Gal4-VP16 FLuc 4%.
CCOC(=O)N1CCN(C(=O)c2cn(C)c(=O)c3c2c2ccccc2n3C)CC1 was read as RORgamma inh -16%, PINK1 expr mod 20%[38.3 µM], Epigenetic reg 0%, ClpP mod 14µM*, Sfp PPTase inh 5% and Gal4-VP16 FLuc 0%.
`Cc1ccc2c(=O)c3ccccc3n(CCCN)c2c1C` gave RORgamma inh 11µM*!, Epigenetic reg inconclusive, Sfp PPTase inh -14% and Gal4-VP16 FLuc 16µM*!.
Screening O=C(CSc1nnc(CNc2ccc(F)cc2)n1Cc1ccco1)NC1CC1 returned RORgamma inh 2%, PINK1 expr mod 1%, Epigenetic reg 0%, ClpP mod 1%, Sfp PPTase inh 56µM* and Gal4-VP16 FLuc 2%.
Screening CCC(CC)c1nn2c(=O)cc(COc3ccc(NC(=O)c4ccccc4Cl)cc3)nc2s1 returned PINK1 expr mod 13%, Epigenetic reg 5% and ClpP mod 0%.
